The target of one assay is CDH24. In words: pooled miR-30 sensor sort-seq; sequence = guide strand. The settings on record: shRNA.
The sequence TTCGAGTCCGCAGCAGAGCAGG displayed a sensor-assay potency score (higher = more potent) of -1.36. Same read-out and setting: in the case of TTGTCCTGGACAGTAAAGTTGG it was -0.744; in that of TTCCTCAATGACAAAGAACTGG, -0.774; in that of TGGATTGTCGTTGATGTCTTGC, -0.503. Same read-out and setting: to TCATCAATCACAAATACGGTGC belongs -0.0927.

As to TGCAAGTCTGTGCTGATGCTGA, the sensor-assay potency score (higher = more potent) was -0.691. The same measure, in the same setting: in the case of TTCTATGGGAACCAAGTAGGGG it was -0.879. Turning to TCGTTGACATCGCTGAGCGTGA, the sensor-assay potency score (higher = more potent) is -0.691. TAGAGAAGCAACGCTCCGGATC showed a sensor-assay potency score (higher = more potent) of -0.845.

ATCCAGAACAGTGTACACCAGC registered a sensor-assay potency score (higher = more potent) of -0.986. The same measure, in the same setting: in the case of TTCATCTCTGTCCAGGGCCCGG it was -1.68; in that of TAGGCTGGGTCAATGAGCGTGT, -0.193.

A further assay deals with CDH2. Described as above. The settings on record: shRNA.
TTAACGTATACTGTTGCACTTT registered a sensor-assay potency score (higher = more potent) of -0.309.

For the sequence TTTGCTGCATATATCGATCTGG, the sensor-assay potency score (higher = more potent) is 0.226.

The sequence TTCAACTTCTGCTGACTCCTTC displayed a sensor-assay potency score (higher = more potent) of 0.711.

For TTGATTGTAAACATGTTGGGTG, the sensor-assay potency score (higher = more potent) was determined as 0.885. TTGCTGCATATATCGATCTGGG came in with a sensor-assay potency score (higher = more potent) of -0.846. For the sequence TATTTCTTCAACTTCTGCTGAC, the sensor-assay potency score (higher = more potent) worked out at 0.204.

In turn, TTGACCACGGTGACTAACCCGT came in with a sensor-assay potency score (higher = more potent) of -0.441. In turn, TAGTCAAACACTAACAGGGAGT had a sensor-assay potency score (higher = more potent) of -0.885. On the same count and under the same terms, to TATTATCTCTTACATCATCTTC belongs -0.354. In turn, TTGATGACAATGTCAATGGGGT displayed a sensor-assay potency score (higher = more potent) of 0.314. Still for that read-out and setting: to TTTCTCGATCAAGTCCAGCTGC belongs -0.018. Still for that read-out and setting: in the case of TTTGTTTCAAAGTCGATTGGTT it was 0.586; in that of TTATCTTTAAATTAAGCTGAGC, -0.63.

(Values after the OligoGym collection.)
Further: reference of the scale not given here.
